From PubChem BioAssay AID1159580 (chemical genetic matrix, 2015)
Several values for one entry are separate records, joined by “and”; a condition that tells them apart may be missing. Equal entries are not always repeated. Among all 5,500 compounds or so, about 2,000 (36%) were called active. Another 18% or so got no clear call; they are omitted. Rule as the data show it: active = normalized growth mostly below about 0.91 (no sharp cut-off); inconclusive = no clear call, values can overlap the other calls; inactive = mostly above about 0.92. Some of the results follow.

Assay: chemical genetic growth profiling, strain panel (AID 1159580);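 also: tested at 20 µM; growth read once vehicle control cultures reached saturation at 30 °C; 1 = growth at the plate median or of vehicle wells; lower values mean less growth of the strain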
Details: S. cerevisiae deletion strains, growth OD

Measured: normalized growth

COc1cc2c(cc1OC)Cc1cc(OC)c(OC)cc1Cc1cc(OC)c(OC)cc1C2
inactive: locus YAL021C, strain ccr4, stronger effect = lower value 1.03 | locus YAL026C, strain drs2, stronger effect = lower value 1.04 | locus YAL030W, strain snc1, stronger effect = lower value 1.03 | locus YBL061C, strain skt5, stronger effect = lower value 1.03 | locus YBR009C, strain hhf1, stronger effect = lower value 1.03 | locus YBR021W, strain FUR4, stronger effect = lower value 1.02 | locus YBR023C, strain chs3, stronger effect = lower value 1.03 | locus YBR171W, strain sec66, stronger effect = lower value 1.05 | locus YBR229C, strain ROT2, stronger effect = lower value 1.02 | locus YBR231C, strain swc5, stronger effect = lower value 1.04 | locus YBR279W, strain paf1, stronger effect = lower value 1.02 | locus YCL011C, strain gbp2, stronger effect = lower value 1.04 | locus YCL016C, strain dcc1, stronger effect = lower value 1.03 | locus YCL029C, strain bik1, stronger effect = lower value 1.02 | locus YCL061C, strain MRC1, stronger effect = lower value 1.02 | locus YCL069W, strain vba3, stronger effect = lower value 1.02 | locus YCR088W, strain abp1, stronger effect = lower value 1.02 | locus YDL005C, strain med2, stronger effect = lower value 1.03 | locus YDL035C, strain GPR1, stronger effect = lower value 1.01 | locus YDL040C, strain nat1, stronger effect = lower value 1.05 | locus YDL074C, strain BRE1, stronger effect = lower value 1.03 | locus YDL101C, strain DUN1, stronger effect = lower value 1.02 | locus YDL134C, strain PPH21, stronger effect = lower value 1.02 | locus YDL185W, strain tfp1, stronger effect = lower value 1.02 | locus YDL192W, strain arf1, stronger effect = lower value 1.05 | locus YDR001C, strain nth1, stronger effect = lower value 1.02 | locus YDR069C, strain doa4, stronger effect = lower value 1.04 | locus YDR101C, strain arx1, stronger effect = lower value 1.07 | locus YDR137W, strain rgp1, stronger effect = lower value 1.08 | locus YDR150W, strain NUM1, stronger effect = lower value 0.978 | locus YDR159W, strain sac3, stronger effect = lower value 1.05 | locus YDR162C, strain NBP2, stronger effect = lower value 1.03 | locus YDR195W, strain ref2 1.01 | locus YDR297W, strain sur2, stronger effect = lower value 1.03 | locus YDR318W, strain mcm21, stronger effect = lower value 1.02 | locus YDR334W, strain swr1, stronger effect = lower value 1.02 | locus YDR335W, strain msn5, stronger effect = lower value 1.03 | locus YDR388W, stronger effect = lower value 1.03 | locus YDR392W, strain spt3, stronger effect = lower value 0.993 | locus YDR502C, strain sam2, stronger effect = lower value 1.03 | locus YEL003W, strain gim4, stronger effect = lower value 1.04 | locus YEL037C, strain rad23, stronger effect = lower value 1.02 | locus YEL061C, strain CIN8 (second series), stronger effect = lower value 1.03 | locus YEL061C, strain CIN8, stronger effect = lower value 1.01 | locus YER015W, strain faa2, stronger effect = lower value 1.03 | locus YER016W, strain bim1, stronger effect = lower value 1.02 | locus YER110C, stronger effect = lower value 1.03 | locus YER111C, strain swi4, stronger effect = lower value 1.03 | locus YER155C, strain BEM2 (second series), stronger effect = lower value 1.03 | locus YER155C, strain BEM2, stronger effect = lower value 1.01 | locus YER167W, strain BCK2, stronger effect = lower value 1.01 | locus YFR010W, strain ubp6, stronger effect = lower value 1.05 | locus YGL078C, strain dbp3, stronger effect = lower value 1.03 | locus YGL086W, strain mad1, stronger effect = lower value 0.979 | locus YGL167C, strain pmr1, stronger effect = lower value 1.04 | locus YGL173C, strain kem1, stronger effect = lower value 1.04 | locus YGL227W, strain vid30, stronger effect = lower value 1.04 | locus YGL240W, strain doc1, stronger effect = lower value 1.03 | locus YGL248W, strain PDE1, stronger effect = lower value 1.02 | locus YGL253W, strain hxk2, stronger effect = lower value 1.02 | locus YGR078C, strain PAC10, stronger effect = lower value 1.02 | locus YGR135W, strain pre9, stronger effect = lower value 1.06 | locus YGR252W, strain gcn5, stronger effect = lower value 1.05 | locus YHR013C, strain ard1, stronger effect = lower value 1.05 | locus YHR027C, strain rpn1, stronger effect = lower value 1.04 | locus YHR030C, strain SLT2, stronger effect = lower value 1.01 and 1.02 | locus YHR079C, strain IRE1 (second series), stronger effect = lower value 1.02 | locus YHR079C, strain IRE1, stronger effect = lower value 1.06 | locus YHR094C, strain hxt1, stronger effect = lower value 1.03 | locus YHR129C, strain ARP1, stronger effect = lower value 1.01 | locus YHR142W, strain chs7, stronger effect = lower value 1.03 | locus YHR200W, strain rpn10, stronger effect = lower value 1.03 | locus YIL066C, strain RNR3, stronger effect = lower value 1.01 | locus YIL073C, strain SPO22, stronger effect = lower value 1.04 | locus YIL125W, strain kgd1, stronger effect = lower value 1.04 | locus YIR030C, strain dcg1, stronger effect = lower value 1.02 | locus YJL092W, strain hpr5, stronger effect = lower value 1.03 | locus YJL095W, strain BCK1 (second series), stronger effect = lower value 1.02 | locus YJL095W, strain BCK1, stronger effect = lower value 1.02 and 1.03 | locus YJL115W, strain asf1, stronger effect = lower value 1.04 | locus YJL129C, strain trk1, stronger effect = lower value 1.05 | locus YJL134W, strain LCB3, stronger effect = lower value 0.998 | locus YJL154C, strain vps35, stronger effect = lower value 1.01 | locus YJL164C, strain tpk1, stronger effect = lower value 1 | locus YJL166W, strain qcr8, stronger effect = lower value 1.03 | locus YJL168C, strain set2, stronger effect = lower value 1.03 | locus YJL187C, strain SWE1 (second series), stronger effect = lower value 1.03 | locus YJL187C, strain SWE1, stronger effect = lower value 1.03 | locus YJR043C, strain POL32, stronger effect = lower value 1
